Out of some 5,500 compounds screened, about 2,000 (36%) were called active. Inconclusive results (about 18%) are left out. Cut-off read from the data, not from the text of the source: active = normalized growth mostly below about 0.91 (no sharp cut-off); inconclusive = no clear call, values can overlap the other calls; inactive = mostly above about 0.92. This is one part of the list.
Assay: chemical genetic growth profiling, strain panel (AID 1159580);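 note: tested at 20 µM; growth read once vehicle control cultures reached saturation at 30 °C; 1 = growth at the plate median or of vehicle wells; lower values mean less growth of the strain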
Details: growth OD

Measured: normalized growth

CCCCCC(C)N (configuration not stated)
inactive: S. cerevisiae deletion strains, locus YJR075W, strain HOC1, hits give low values 1.02 | S. cerevisiae deletion strains, locus YKL009W, strain mrt4, hits give low values 0.946 | S. cerevisiae deletion strains, locus YKL068W, hits give low values 1 | S. cerevisiae deletion strains, locus YKL085W, strain MDH1 (second series), hits give low values 1.05 | S. cerevisiae deletion strains, locus YKL085W, strain MDH1, hits give low values 1.05 | S. cerevisiae deletion strains, locus YKL160W, strain elf1, hits give low values 1.03 | S. cerevisiae deletion strains, locus YKL190W, strain CNB1, hits give low values 1.02 | S. cerevisiae deletion strains, locus YKR001C, strain vps1, hits give low values 0.988 | S. cerevisiae deletion strains, locus YKR026C, strain gcn3, hits give low values 1.03 | S. cerevisiae deletion strains, locus YKR091W, strain srl3, hits give low values 1.02 | S. cerevisiae deletion strains, locus YLL001W, strain dnm1, hits give low values 1.03 | S. cerevisiae deletion strains, locus YLL026W, hits give low values 1.03 | S. cerevisiae deletion strains, locus YLL041C, strain sdh2, hits give low values 1.02 | S. cerevisiae deletion strains, locus YLR027C, strain aat2, hits give low values 1.03 | S. cerevisiae deletion strains, locus YLR039C, strain RIC1, hits give low values 1.04 | S. cerevisiae deletion strains, locus YLR058C, strain SHM2, hits give low values 1.02 | S. cerevisiae deletion strains, locus YLR102C, strain apc9, hits give low values 0.995 | S. cerevisiae deletion strains, locus YLR113W, strain HOG1, hits give low values 0.978 | S. cerevisiae deletion strains, locus YLR221C, strain rsa3, hits give low values 1.03 | S. cerevisiae deletion strains, locus YLR258W, strain gsy2, hits give low values 1.02 | S. cerevisiae deletion strains, locus YLR262C, strain YPT6 (second series), hits give low values 1.05 | S. cerevisiae deletion strains, locus YLR262C, strain YPT6, hits give low values 1.05 | S. cerevisiae deletion strains, locus YLR268W, strain sec22, hits give low values 0.972 | S. cerevisiae deletion strains, locus YLR320W, strain mms22, hits give low values 1.04 | S. cerevisiae deletion strains, locus YLR330W, strain CHS5, hits give low values 1.01 | S. cerevisiae deletion strains, locus YLR342W, strain FKS1 (second series), hits give low values 1.03 | S. cerevisiae deletion strains, locus YLR342W, strain FKS1, hits give low values 1.03 | S. cerevisiae deletion strains, locus YLR357W, strain rsc2, hits give low values 1.05 | S. cerevisiae deletion strains, locus YLR370C, strain arc18, hits give low values 1.04 | S. cerevisiae deletion strains, locus YLR371W, strain rom2, hits give low values 0.989 | S. cerevisiae deletion strains, locus YLR384C, strain iki3, hits give low values 1.02 | S. cerevisiae deletion strains, locus YLR418C, strain cdc73, hits give low values 0.994 | S. cerevisiae deletion strains, locus YML016C, strain PPZ1, hits give low values 1.01 | S. cerevisiae deletion strains, locus YML032C, strain rad52, hits give low values 0.986 | S. cerevisiae deletion strains, locus YML120C, strain ndi1, hits give low values 1.03 | S. cerevisiae deletion strains, locus YML124C, strain tub3, hits give low values 0.997 | S. cerevisiae deletion strains, locus YMR058W, strain fet3, hits give low values 1.02 | S. cerevisiae deletion strains, locus YMR078C, strain ctf18, hits give low values 0.98 | S. cerevisiae deletion strains, locus YMR125W, strain sto1, hits give low values 1.03 | S. cerevisiae deletion strains, locus YMR129W, hits give low values 1.02 | S. cerevisiae deletion strains, locus YMR205C, strain PFK2, hits give low values 1.05 | S. cerevisiae deletion strains, locus YMR223W, strain ubp8, hits give low values 1.02 | S. cerevisiae deletion strains, locus YMR231W, strain pep5, hits give low values 1.03 | S. cerevisiae deletion strains, locus YMR263W, strain SAP30, hits give low values 1.02 | S. cerevisiae deletion strains, locus YMR307W, strain GAS1, hits give low values 1.03 | S. cerevisiae deletion strains, locus YNL067W, strain RPL9B, hits give low values 1.01 | S. cerevisiae deletion strains, locus YNL071W, strain lat1, hits give low values 1.03 | S. cerevisiae deletion strains, locus YNL128W, strain TEP1, hits give low values 1.01 | S. cerevisiae deletion strains, locus YNL153C, strain GIM3, hits give low values 1.01 | S. cerevisiae deletion strains, locus YNL183C, strain NPR1, hits give low values 0.943 | S. cerevisiae deletion strains, locus YNL209W, strain ssb2, hits give low values 1.03 | S. cerevisiae deletion strains, locus YNL233W, strain BNI4, hits give low values 1.02 | S. cerevisiae deletion strains, locus YNL248C, strain rpa49, hits give low values 1.03 | S. cerevisiae deletion strains, locus YNL250W, strain rad50, hits give low values 0.994 | S. cerevisiae deletion strains, locus YNL271C, strain bni1, hits give low values 0.985 | S. cerevisiae deletion strains, locus YNL298W, strain CLA4, hits give low values 0.989 | S. cerevisiae deletion strains, locus YNL307C, strain MCK1, hits give low values 0.999 | S. cerevisiae deletion strains, locus YNL322C, strain KRE1 (second series), hits give low values 1.04 | S. cerevisiae deletion strains, locus YNL322C, strain KRE1, hits give low values 1.01 | S. cerevisiae deletion strains, locus YNR049C, strain mso1, hits give low values 1.03 | S. cerevisiae deletion strains, locus YNR052C, strain pop2, hits give low values 0.988 | S. cerevisiae deletion strains, locus YOL006C, strain TOP1, hits give low values 1.01 | S. cerevisiae deletion strains, locus YOL012C, strain htz1 1.25 | S. cerevisiae deletion strains, locus YOL147C, strain pex11, hits give low values 1 | S. cerevisiae deletion strains, locus YOR001W, strain rrp6, hits give low values 1 | S. cerevisiae deletion strains, locus YOR061W, strain CKA2, hits give low values 1.02 | S. cerevisiae deletion strains, locus YOR069W, strain VPS5, hits give low values 1.01 | S. cerevisiae deletion strains, locus YOR070C, strain gyp1, hits give low values 1.02 | S. cerevisiae deletion strains, locus YOR080W, strain dia2, hits give low values 1.04 | S. cerevisiae deletion strains, locus YOR083W, strain WHI5, hits give low values 1.02 | S. cerevisiae deletion strains, locus YOR106W, strain vam3, hits give low values 1.04 | S. cerevisiae deletion strains, locus YOR136W, strain idh2, hits give low values 0.988 | S. cerevisiae deletion strains, locus YOR144C, strain elg1, hits give low values 0.992 | S. cerevisiae deletion strains, locus YOR184W, strain ser1, hits give low values 0.982 | S. cerevisiae deletion strains, locus YOR231W, strain MKK1, hits give low values 0.997 | S. cerevisiae deletion strains, locus YOR265W, strain rbl2, hits give low values 1.02 | S. cerevisiae deletion strains, locus YOR270C, strain vph1, hits give low values 1.07 | S. cerevisiae deletion strains, locus YOR290C, strain snf2, hits give low values 1.02 | S. cerevisiae deletion strains, locus YOR316C, strain cot1, hits give low values 0.999 | S. cerevisiae deletion strains, locus YPL051W, strain arl3, hits give low values 1.01 | S. cerevisiae deletion strains, locus YPL055C, strain LGE1, hits give low values 1.03 | S. cerevisiae deletion strains, locus YPL078C, strain atp4, hits give low values 1.03 | S. cerevisiae deletion strains, locus YPL106C, strain sse1, hits give low values 1.03 | S. cerevisiae deletion strains, locus YPL240C, strain hsp82, hits give low values 1.03 | S. cerevisiae deletion strains, locus YPL241C, strain CIN2, hits give low values 1 | S. cerevisiae deletion strains, locus YPL256C, strain CLN2, hits give low values 0.992 | S. cerevisiae deletion strains, locus YPR119W, strain clb2, hits give low values 0.989 | S. cerevisiae deletion strains, locus YPR141C, strain kar3, hits give low values 0.99 | S. cerevisiae deletion strains, locus YPR163C, strain tif3, hits give low values 0.992 | S. cerevisiae deletion strains, locus YPR167C, strain met16, hits give low values 0.998 | S. cerevisiae deletion strains, strain wtn01, hits give low values 0.997 | S. cerevisiae strains, strain wild type, hits give low values 1.01

From PubChem BioAssay AID1159580 (chemical genetic matrix, 2015)
